Active and inactive are the calls of the source. Unless noted, the rule behind the calls is not given here.

For test [1], the system named is Wnt5a (protein binding on small-molecule microarray). Kind of test: small molecules binding Wnt5a protein – biophysical, small-molecule microarray, 635/667 nm fluorescence, primary screen (AID 1142).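 Note: fluorescence read at 667 nm with signal to noise per printed feature.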 The settings on record: 635 nm fluorescence, higher = more signal.
Test [2] can be described thus: ATP-based viability of Huh7 replicon cells – cell-based, CellTiter-Glo luminescence, basal, 48 h, cytotoxicity control for HCV replication inhibitor project, primary screen (AID 1143).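 Note: Huh7 hepatoma cells carrying a hepatitis C replication reporter with no stimulus; test concentration not given here.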 The settings on record: higher = more signal, called active from +8 up or from −8 down.
Test [3] in a line: Pseudomonas biofilm growth suppression – PAO1 strain, BacTiter-Glo luminescence, LB-PBS, primary screen (AID 1144). The settings on record: P. aeruginosa PAO1 biofilm, 12 h, higher = more signal.
The nature of test [4]: basal CRE-LacZ reporter activity in PC12 – cell-based, unstimulated, primary screen (AID 1145). The settings on record: no forskolin, luminescence, 4.5 h, higher = more signal, called active from +8 up or from −8 down.
A short description of test [5]: forskolin-driven CRE-LacZ activity in PC12 – cell-based, CRE-LacZ reporter, forskolin-stimulated, primary screen (AID 1146).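 Note: PC12 cells with 6xCRE LacZ reporter stimulated by forskolin 10 µM; beta-galactosidase reporter signal reflecting CREB driven transcription.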 The settings on record: luminescence, 4.5 h, higher = more signal, called active from +8 up or from −8 down.
In test [6] the target is Streptavidin (Streptomyces avidinii) (UniProt P22629). Kind of test: compounds binding control protein streptavidin – biophysical, small-molecule microarray, 635/667 nm fluorescence, artefact control for SMM compound annotation, primary screen (AID 1147).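 Note: signal reflects streptavidin binding to arrayed compounds as a control protein.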 The settings on record: higher = more signal.
Test [7] is described as follows: probe aInhba binding on compound microarray – biochemical, small-molecule microarray, 635/667 nm fluorescence, primary screen (AID 1148).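 Note: score merges 667nm spot fluorescence with signal-to-noise for antibody binding to printed compounds.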 The settings on record: higher = more signal.
Test [8] deals with Torsin-1A (Homo sapiens) (UniProt O14656). Kind of test: TOR1A wild-type binding on microarray – cell lysate, small-molecule microarray, lysate, 635/667 nm, primary screen (AID 1149). The settings on record: COS7 hTOR1A-WT lysate, 635 nm fluorescence, higher = more signal.
Test [9] shares this target. In words: torsin A mutant lysate binding on microarrays – cell lysate, small-molecule microarray, COS7 lysate, 635/667 nm fluorescence, primary screen (AID 1150).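 Note: score pools 667 nm emission and signal to noise measuring lysate protein binding.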 The settings on record: COS7 hTOR1A mutant lysate, 635 nm fluorescence, higher = more signal.
Test [10] deals with Sonic hedgehog protein (Shh). In words: Sonic hedgehog microarray binding compounds – biochemical, small-molecule microarray, 635/667 nm fluorescence, primary screen (AID 1151).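 Note: Shh protein binding to compounds spotted on small-molecule microarray slides; score combines spot fluorescence intensity with signal-to-noise across triplicate slides.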 The settings on record: 635 nm fluorescence, higher = more signal.
Test [11] in a line: optical density shifts of acrAB sulA E. coli – strain DRC41, OD650, 48 h, E. coli filamentation inducer project, primary screen (AID 1152).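 Note: E. coli MC1000 strain DRC41 lacking acrAB efflux pump and sulA.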 The settings on record: higher = more signal, called active from +8 up or from −8 down.
Test [12] is described as follows: probe aLefty1 binding on compound microarray – biochemical, small-molecule microarray, 635/667 nm fluorescence, primary screen (AID 1153).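 Note: score merges spot fluorescence with signal-to-noise ratio from the scanned slide images.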 The settings on record: higher = more signal.
The nature of test [13]: plasmodial surface anion channel blockers, osmotic lysis – cell-based, P. falciparum Indochina, OD700, 1 h, primary screen (AID 1154). The settings on record: P. falciparum Indochina infected RBC osmotic lysis, higher = more signal, called active from +8 up or from −8 down.
A short description of test [14]: plasmodial surface anion channel blockers, osmotic lysis – cell-based, P. falciparum Indochina, OD700, 2 h, primary screen (AID 1155).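 Note: lysis reports solute entry through the parasite surface anion channel PSAC.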 The settings on record: P. falciparum Indochina infected erythrocytes, higher = more signal, called active from +8 up or from −8 down.
Test [15] is described as follows: changes in parasitized red cell lysis, either direction – P. falciparum Indochina, OD700, 3 h, PSAC antagonist project, primary screen (AID 1156). The settings on record: P. falciparum-infected erythrocytes, osmotic lysis, higher = more signal, called active from +8 up or from −8 down.
The nature of test [16]: plasmodial surface anion channel blockers, osmotic lysis – cell-based, P. falciparum Indochina, OD700, 18 h, primary screen (AID 1157). The settings on record: P. falciparum Indochina infected erythrocytes, osmotic lysis OD700, 18 h; higher = more signal, called active from +8 up or from −8 down.
Test [17] is described as follows: S6 kinase pathway phospho-S6 level changes – cell-based, A549, cytoblot, luminescence, serum-stimulated, primary screen (AID 1158).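 Note: serum-stimulated A549 lung adenocarcinoma cells; signal is phosphorylated S6 detected by cytoblot immunostaining with HRP secondary.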 The settings on record: 5 h, higher = more signal.
Test [18] addresses NADPH oxidase 2 (Homo sapiens) (UniProt P04839). Kind of test: compounds shifting NOX2 Amplex Red fluorescence – cell-based, HEK293-NOX2, PMA-stimulated, NOX inhibitor project, primary screen (AID 1159). Note: test concentration not given here. The settings on record: 45 min, higher = more signal, called active from +8 up or from −8 down.
The target in test [19] is NADPH oxidase 4 (Homo sapiens) (UniProt Q9NPH5). Kind of test: compounds shifting NOX4 Amplex Red fluorescence – cell-based, HEK293-NOX4, tetracycline-induced, NOX inhibitor project, primary screen (AID 1160). The settings on record: HEK293-NOX4, Amplex Red H2O2 fluorescence, 45 min; higher = more signal, called active from +8 up or from −8 down.
The target in test [20] is NADPH oxidase 5 (Homo sapiens) (UniProt Q96PH1). In words: compounds shifting NOX5 Amplex Red fluorescence – cell-based, HEK293-NOX5, NOX inhibitor project, primary screen (AID 1161). The settings on record: HEK293-NOX5, ionomycin, 45 min, higher = more signal.
Sequence of NADPH oxidase 5 (Homo sapiens) (Q96PH1 whole entry, looked up): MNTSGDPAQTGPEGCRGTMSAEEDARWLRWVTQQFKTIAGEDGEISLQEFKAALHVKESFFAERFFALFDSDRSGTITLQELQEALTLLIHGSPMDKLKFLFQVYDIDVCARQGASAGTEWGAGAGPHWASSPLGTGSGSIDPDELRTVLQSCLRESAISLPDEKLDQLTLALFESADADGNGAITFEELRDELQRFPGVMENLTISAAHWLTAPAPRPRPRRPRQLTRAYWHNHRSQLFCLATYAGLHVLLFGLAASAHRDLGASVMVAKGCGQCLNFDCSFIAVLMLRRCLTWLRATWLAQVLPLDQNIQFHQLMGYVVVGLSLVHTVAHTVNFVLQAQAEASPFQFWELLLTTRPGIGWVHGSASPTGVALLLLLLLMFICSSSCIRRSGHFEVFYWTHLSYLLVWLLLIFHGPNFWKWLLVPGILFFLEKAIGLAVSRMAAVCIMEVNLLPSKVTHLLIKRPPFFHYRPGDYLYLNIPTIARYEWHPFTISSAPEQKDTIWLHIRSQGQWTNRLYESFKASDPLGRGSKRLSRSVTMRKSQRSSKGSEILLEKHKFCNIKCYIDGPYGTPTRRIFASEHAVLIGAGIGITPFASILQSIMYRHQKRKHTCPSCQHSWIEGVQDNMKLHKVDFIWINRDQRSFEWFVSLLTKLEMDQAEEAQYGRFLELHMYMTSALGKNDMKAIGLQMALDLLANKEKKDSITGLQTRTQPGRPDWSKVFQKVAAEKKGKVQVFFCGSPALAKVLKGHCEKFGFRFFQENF

Sequence of NADPH oxidase 2 (Homo sapiens) (P04839 whole entry, looked up): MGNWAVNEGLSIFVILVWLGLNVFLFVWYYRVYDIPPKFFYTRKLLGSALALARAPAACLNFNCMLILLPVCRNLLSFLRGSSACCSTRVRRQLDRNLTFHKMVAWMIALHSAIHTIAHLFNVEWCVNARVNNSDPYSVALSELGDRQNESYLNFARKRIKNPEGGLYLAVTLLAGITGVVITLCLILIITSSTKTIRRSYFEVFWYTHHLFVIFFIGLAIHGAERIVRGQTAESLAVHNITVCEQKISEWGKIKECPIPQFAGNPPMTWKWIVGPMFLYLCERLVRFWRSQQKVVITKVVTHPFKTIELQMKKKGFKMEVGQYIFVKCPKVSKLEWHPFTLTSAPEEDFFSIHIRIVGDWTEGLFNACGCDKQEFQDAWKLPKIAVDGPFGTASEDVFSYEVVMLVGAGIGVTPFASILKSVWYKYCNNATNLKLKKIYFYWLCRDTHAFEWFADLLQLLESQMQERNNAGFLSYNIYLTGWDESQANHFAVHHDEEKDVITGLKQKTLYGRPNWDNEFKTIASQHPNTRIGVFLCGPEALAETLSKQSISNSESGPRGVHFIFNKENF
Sequence of Streptavidin (Streptomyces avidinii) (P22629 whole entry, looked up): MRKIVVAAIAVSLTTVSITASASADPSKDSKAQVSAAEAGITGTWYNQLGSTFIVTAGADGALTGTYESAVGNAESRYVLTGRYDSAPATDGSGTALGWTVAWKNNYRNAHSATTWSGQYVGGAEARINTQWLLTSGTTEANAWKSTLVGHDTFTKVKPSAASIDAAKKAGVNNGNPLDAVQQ
Sequence of Torsin-1A (Homo sapiens) (O14656 whole entry, looked up): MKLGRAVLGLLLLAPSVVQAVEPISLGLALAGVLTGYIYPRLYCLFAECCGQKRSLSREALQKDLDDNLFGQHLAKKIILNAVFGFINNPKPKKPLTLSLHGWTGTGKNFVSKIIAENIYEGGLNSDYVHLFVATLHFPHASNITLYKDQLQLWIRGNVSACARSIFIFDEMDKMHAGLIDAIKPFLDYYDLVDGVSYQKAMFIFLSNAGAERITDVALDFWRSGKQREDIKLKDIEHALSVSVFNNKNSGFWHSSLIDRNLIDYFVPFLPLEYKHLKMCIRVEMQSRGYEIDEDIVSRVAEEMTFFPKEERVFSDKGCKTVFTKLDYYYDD
Sequence of NADPH oxidase 4 (Homo sapiens) (Q9NPH5 whole entry, looked up): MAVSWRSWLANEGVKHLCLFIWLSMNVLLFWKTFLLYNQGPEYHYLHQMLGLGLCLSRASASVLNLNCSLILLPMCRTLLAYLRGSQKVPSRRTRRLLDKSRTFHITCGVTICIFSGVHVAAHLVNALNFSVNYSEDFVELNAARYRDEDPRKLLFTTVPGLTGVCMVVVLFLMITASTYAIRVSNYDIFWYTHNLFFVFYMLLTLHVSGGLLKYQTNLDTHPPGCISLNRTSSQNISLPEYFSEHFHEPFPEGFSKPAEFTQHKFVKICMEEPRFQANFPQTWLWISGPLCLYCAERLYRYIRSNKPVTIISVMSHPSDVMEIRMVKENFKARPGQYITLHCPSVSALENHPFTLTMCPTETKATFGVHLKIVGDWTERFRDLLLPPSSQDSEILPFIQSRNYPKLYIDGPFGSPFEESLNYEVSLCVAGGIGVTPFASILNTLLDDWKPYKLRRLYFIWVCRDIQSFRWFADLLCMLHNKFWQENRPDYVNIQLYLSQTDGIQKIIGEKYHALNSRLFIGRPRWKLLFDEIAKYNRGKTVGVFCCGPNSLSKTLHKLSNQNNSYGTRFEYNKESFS

For `COc1ccc(CCNC(=O)[C@@]2(c3ccc([N+](=O)[O-])cc3)CC(=O)N(C3CCCCC3)[C@@H]2c2ccc(CO)cc2I)cc1`, the composite z-score in test [1] is 1.07; in test [6], -0.0827; in test [7], -0.0695; in test [8] it was 0.628; in [9] it was 0.0294; in test [10], 0.575. This compound gave a composite z-score in [12] of 0.0341. Also, the z-score was -4.72 (inactive) in test [2]; 1.02 (inactive) in [3]; 0.441 (inactive) in [4]; 0.0398 (inactive) in [5]; 0.423 (inactive) in test [11]; 11.9 (active) in [13]. In addition, the z-score in [14] was 1.78 (inactive); in test [15], 3.17 (inactive); in [16], 1.04 (inactive); in test [17], -0.189; in [18], 1.3 (inactive); in test [19], -1.04 (inactive). Moreover, the z-score in test [20] worked out at 2.21.
Take `COC(=O)[C@H]1N=C(c2ccc(OCCCO)cc2)O[C@H]1c1ccccc1N=[N+]=[N-]`: the composite z-score was 0.563 in [1]; 0.489 in [6]; 0.317 in [7]; 0.698 in test [8]; 0.175 in test [9]; -0.207 in test [10]. The compound further registered a composite z-score in test [12] of 0.527. The z-score was -2.38 (inactive) in [2]; -0.17 (inactive) in [3]; 1.18 (inactive) in test [4]; 0.226 (inactive) in test [5]; -0.33 (inactive) in test [11]; 29.3 (active) in [13]. The z-score in test [14] was 24.7 (active); in [15], 2.2 (inactive); in [16], 4.48 (inactive); in [17], 0.352; in test [18], -1.69 (inactive); in test [19], -0.0764 (inactive). Also, the z-score in test [20] is -2.1.
Regarding `CC[C@H]1C2=C3C(CC[C@H]4C(OCc5ccc(F)cc5C(F)(F)F)OC[C@](C)([C@@H]34)N(C(=O)OC(C)(C)C)C2)C(COC(C)=O)C1COC(C)=O` (stereo not given in full), the composite z-score in test [1] is 0.374; in [6] it was 1.3; in test [7], 0.214; in test [8], 0.129; in [9], 0.168; in test [10], -1.2. Moreover, the composite z-score in [12] worked out at 0.713. For the same compound, the z-score was -1.35 (inactive) in [2]; 0.729 (inactive) in test [3]; 0.204 (inactive) in test [4]; 1.3 (inactive) in [5]; -2.44 (inactive) in test [11]; 0.408 (inactive) in test [13]. Moreover, the z-score in test [14] was -0.248 (inactive); in test [15], 0.483 (inactive); in test [16] it was 0.323 (inactive); in test [17], -0.772; in test [18] it was -1.05 (inactive); in test [19], -2.56 (inactive). For the same compound, the z-score in test [20] was -1.43.
`CN1C(=O)C2C=CC(C(O)COCc3ccccc3)N(Nc3ccc([N+](=O)[O-])cc3[N+](=O)[O-])C2C1=O` (stereo not given): the composite z-score in test [1] was 0.727; in [6], -0.387; in test [7], 0.0442; in test [8], -0.306; in test [9], 0.713; in [10], -0.997. The compound further returned a composite z-score in test [12] of 0.332. Besides, the z-score in test [2] was 0.615 (inactive); in test [3] it was -0.73 (inactive); in test [4], 1.01 (inactive); in test [5] it was -0.252 (inactive); in test [11], -0.416 (inactive); in [13], 3.59 (inactive). Also, the z-score in test [14] was 1.4 (inactive); in test [15], -0.0794 (inactive); in [16], 1.05 (inactive); in test [17] it was -0.859; in test [18], 0.223 (inactive); in test [19] it was -2.17 (inactive). In addition, the z-score in test [20] was -0.914.
As for `O=C1O[C@@H](c2ccccc2)[C@@H](c2ccccc2)N2[C@@H](c3ccc(OCCO)cc3)[C@]3(C(=O)Nc4ccc(C#CC5=CCCCC5)cc43)[C@@H](C(=O)Nc3nc4ccccc4s3)[C@H]12`, the composite z-score in test [1] is 0.256; in test [6], 0.549; in test [7], -0.145; in [8], -0.0561; in test [9], 0.0025; in [10] it was 1.43. In test [12], this compound returned a composite z-score of -0.0857. The z-score in test [2] is -1.89 (inactive); in [3], -1.2 (inactive); in test [4], -0.698 (inactive); in test [5], -0.797 (inactive); in test [11], -0.558 (inactive); in [13], 1.88 (inactive). Moreover, the z-score in test [14] is 2.03 (inactive); in test [15] it was 1.92 (inactive); in test [16], 2.11 (inactive); in [17], -0.579; in test [18], 1.01 (inactive); in test [19], -0.188 (inactive). Besides, in test [20], the z-score came to 0.0226.
